LmPK inh: qHTS Assay for Inhibitors of Leishmania Mexicana Pyruvate Kinase (LmPK). Potency, µM (highest dose often 57.5 µM), for inactives: at the highest dose activity change, negative = inhibition, most hits filed as inhibitors. hit rate 0.37% among 290,000. purified LmPK, Kinase-Glo ATP luminescence, 1 h. AID 1721, 2009
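Purified LmPK (0.1 nM) converted ADP (0.1 mM) to ATP with PEP (0.5 mM) in imidazole buffer pH 7.2 with KCl and MgCl2, 1 h at room temperature. ATP was read by Kinase-Glo luminescence; data normalized to uninhibited and no-enzyme controls.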
Giardia FBPA inh: qHTS Assay for Inhibitors of Fructose-1,6-bisphosphate Aldolase from Giardia Lamblia | A8B2U2 | purified Giardia FBPA | Potency, µM (highest dose often 59.6 µM), inactives show at the top dose activity, negative = inhibition, actives largely listed as inhibitors | hit rate 0.71% among 290,000 | AID 2451, 2010; note: nearly all actives have a fitted effect of over 55% in size
Target sequence (A8B2U2 whole entry, looked up): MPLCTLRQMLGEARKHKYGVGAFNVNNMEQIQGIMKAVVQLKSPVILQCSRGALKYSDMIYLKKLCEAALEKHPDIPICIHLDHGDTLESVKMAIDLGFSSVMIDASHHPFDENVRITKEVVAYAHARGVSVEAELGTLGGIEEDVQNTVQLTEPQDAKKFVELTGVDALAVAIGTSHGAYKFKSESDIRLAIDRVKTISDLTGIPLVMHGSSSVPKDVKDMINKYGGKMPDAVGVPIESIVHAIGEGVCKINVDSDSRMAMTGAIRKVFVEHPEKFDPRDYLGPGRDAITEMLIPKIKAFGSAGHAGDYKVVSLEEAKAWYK
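Giardia FBPA (40 nM reagent) was preincubated 10 min at RT with compound (up to 57.5 uM final), then substrate plus GAPDH/TPI/NAD/arsenate coupling system with diaphorase/resazurin was added; resorufin fluorescence (525/598 nm) was read after 20 min.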
RE007 growth inh: qHTS Assay for Inhibitors of the HIV-1 protein Vpr. Potency, µM (doses to about 92.2 µM), for inactives: at the highest dose activity change, negative = less growth, hits mostly inhibitors. hit rate 0.21% among 360,000. S. pombe RE007 Vpr strain, BacTiter-Glo ATP luminescence, 24 h; active = well fitted falling curve with a large enough effect; inconclusive = small, poorly fitted or top-dose-only effect; inactive = no such curve, though single readings can be large or run the other way; note: nearly all actives have a fitted effect of over 50% in size
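Fission yeast strain RE007, carrying one chromosomally integrated HIV-1 vpr copy, was seeded at OD 0.01 in PMG+AL medium with 23 nL pinned compound. After 24 h at 30 °C and 99% humidity, viability was read by BacTiter-Glo luminescence.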
Tb PYK inh: qHTS of Trypanosoma Brucei Inhibitors | Potency, µM (doses to about 76.8 µM), inactives show at the highest dose activity, negative = inhibition, actives largely listed as inhibitors | pyruvate kinase (Trypanosoma brucei), Q57TT1 | TbPYK enzyme, Kinase-Glo Plus ATP luminescence, 45 min | hit rate 0.12% among 410,000; note: nearly all actives have a fitted effect of over 50% in size
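Screened from lowest to highest concentration, compounds were pinned into TbPYK/substrate mixtures, and ADP (130 uM final) was added. Plates sat at room temperature for 45 min prior to Kinase-Glo Plus detection by luminescence.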
The depositor's hits bear a star; ? = inconclusive; nt = not tested or not shown; [ ] = another dose, or the depositor's remark. Only some compounds are listed: those with a hit (about 0.95% of all), similar ones and a draw of the others. Unless noted, calls come from the whole dose curve; as a rule, active = well fitted curve in the direction sought with a large enough effect; inconclusive = small, poorly fitted or top-dose-only effect, or another doubt; inactive = no such curve, though single readings can be large; an effect the other way counts as inactive or inconclusive. % is set by controls: 0 for no effect and ±100 for the full control effect; potency is the fitted concentration of half-maximal effect.

SMILES | LmPK inh | Giardia FBPA inh | RE007 growth inh | Tb PYK inh
CC1=NN(c2ccc(C(=O)O)c(N)c2)C(=O)C1 | 3.3% | 7.06µM* | 12.4% | -10.3%
Cc1ccc(N2CSC3=C(C#N)C(c4cccs4)CC(=O)N3C2)cc1 (stereo not given) | -21.6% | ? | -2.5% | ?
Cc1cc2ncn(/N=C/c3ccc([N+](=O)[O-])s3)c2cc1C | 1.7% | -8.5% | 12.9% | -2.0%
Clc1nssc1=Nc1nncs1 | nt | nt | -1.1% | 5.01µM*
Cc1ccc2c(C)c(C(=O)N3CCC(c4nc5ccccc5s4)CC3)oc2c1C | nt | nt | nt | 0.3%
O=[N+]([O-])c1ccc(/C=N/n2cnc3ccccc32)s1 | -0.3% | 0.9% | 10µM* | -6.0%
S=C1SCN(Cc2ccco2)CN1Cc1ccco1 | -5.7% | ? | 35.5µM* | -8.7%
CCCCNC(C)(C)[P+](=O)O | nt | nt | nt | -4.8%
CCN1/C(=C\C(=S)Nc2ccccc2)Sc2ccccc21 | -1.1% | -8.8% | 2.3% | -20.4%
CCC(=O)Nc1cnc(NC(=O)c2cccc(F)c2)cc1C | 20µM* | -1.4% | -8.4% | -16.2%
COc1ccc(N2CSC3=C(C#N)C(c4cc(OC)ccc4OC)CC(=O)N3C2)c(OC)c1 (stereo not given) | 1.9% | 1.58µM* | -11.1% | 7.94µM*
CCc1ccc(N2CSC3=C(C#N)C(c4cccs4)CC(=O)N3C2)cc1 (stereo not given) | -11.3% | ? | -8.2% | ?
Cc1snc(SCC(=O)c2ccc([N+](=O)[O-])cc2)c1C#N | -1.8% | ? | ? | 35.5µM*
COc1cc(OC)c(NC(=O)c2c(N3CCCC3=O)c3cc(C)ccc3n2C)cc1Cl | nt | nt | nt | 7.5%
COC(=O)c1ccc(N2C(=O)CC(N3CCC(n4c(=O)[nH]c5ccccc54)CC3)C2=O)cc1 (stereo not given) | -0.4% | 0.0% | 14.1µM* | -8.3%
N#CC1=C2SCN(Cc3ccco3)CN2C(=O)CC1c1cccc2ccccc12 (stereo not given) | -7.3% | ? | -2.9% | ?
Cc1nc(-c2coc3cc(OCC(=O)O)ccc3c2=O)cs1 | ? | 0.6% | -28.0% | -8.8%
C=C[C@@H](c1ccccc1)[C@](C)(O)C(=O)O | nt | nt | 0.0% | nt
CCn1c(C)nc2cc(C(=O)N/N=C/c3ccc(O)c(O)c3O)ccc21 | 1.3% | 12.6µM* | -5.6% | ?
Clc1ccc(-c2cn3ncsc3n2)cc1 | nt | nt | nt | -4.2%
Cc1ccc(NC(=O)c2cc(-c3ccc(C)o3)nc3ccccc23)cc1 | -0.4% | -3.6% | 25.1µM* | ?
Fc1ccc(-c2nc(-c3cnccn3)no2)c(Cl)c1 | ? | 4.8% | -16.5% | -13.2%
O=C1/C(=C/c2cccnc2)CC/C1=C\c1cccnc1 | 0.8%[11.5 µM] | 0.6% | -13.5% | -3.3%
CCOc1ccc(N=C(C)Nc2ccc(OCC)cc2)cc1 | nt | nt | nt | -1.9%
CC(C)(CO)C(O)C(=O)NCCCC(=O)O (stereo not given) | nt | nt | nt | 2.9%
SMILES | LmPK inh | Giardia FBPA inh | RE007 growth inh | Tb PYK inh
CC(=O)Nc1cnc(NC(=O)c2cccc(F)c2)cc1C | -18.5% | -7.7% | -6.5% | -9.3%
COCCOC(=O)CSc1ncccc1-c1nc2cc(C)c(C)cc2[nH]1 | 14.1µM* | -20.7% | ? | -7.0%
CCCCOC(=O)c1ccc(O)cc1 | -4.6% | -1.2% | 19.6% | -4.8%
O=C(NC(=S)N1C[C@H]2C[C@H](C1)c1cccc(=O)n1C2)c1ccc(Cl)cc1 | -15.2% | ? | 12.2% | -18.9%
CCN1CCC[C@@H]1CNC(=O)c1cc(S(=O)(=O)CC)ccc1OC | nt | nt | nt | 0.0%
COc1ccc(N2C(=O)C3CC(C)=C(C)CC3C2=O)c(OC)c1 (stereo not given) | -2.6% | 5.6% | -5.6% | -1.1%
CN(CCc1ccccc1)Cc1ccccc1[N+](=O)[O-] | -2.6% | -10.2% | -21.1% | 6.9%
CCOc1c(Br)cc(C2CC(=O)Nc3cc4c(cc32)OCO4)cc1OC (stereo not given) | nt | nt | nt | -0.7%
O=c1c2ccccc2sn1-c1ccc(S(=O)(=O)N2CCCC2)cc1 | 9.0% | -23.0% | 0.1% | 6.31µM*
Cc1c(Cl)c(-c2n[nH]c(=S)n2-c2ccccc2)nn1C | -11.6% | -8.2% | -0.9% | 2.82µM*
CN(C)C(=S)SC(=S)N(C)C | nt | 15.8µM* | nt | ?
O=C(O)C(=O)Nc1cccc(C2=NN=N[N]2)c1 | nt | nt | nt | 0.0%
O=C1C(Cl)=C(Cl)C(=O)C(Cl)=C1Cl | nt | 0.561µM* | nt | nt
C/C(Cn1nnc([N+](=O)[O-])n1)=N\NC(=O)c1ccccc1O | 4.0% | 17.7µM* | -13.4% | -6.8%
COc1ccc(NC(=O)c2cccc([N+](=O)[O-])c2)cc1 | -4.3% | -17.7% | -11.0% | -1.1%
CC(=O)N1c2ccccc2C2(O)N=C(C)SC12 (stereo not given) | 16.6% | ? | -5.9% | 12.6µM*
C/C(Cn1nnc([N+](=O)[O-])n1)=N\NC(=O)c1ccc(O)cc1O | 3.4% | ? | -18.0% | -10.7%
COc1cc(/C=C2\SC(=S)NC2=O)ccc1OS(=O)(=O)c1ccccc1 | -4.3% | 13.5% | nt | nt
c1ccc(-c2ccc(-c3nc(-c4ccccn4)no3)cc2)cc1 | 14.1µM* | -2.4% | 39.8µM* | ?
NC(=O)C(=CNc1nc(-c2ccc(Cl)c(Cl)c2)cs1)C(N)=O | -9.5% | 17.7µM* | nt | nt
CCCCCC(O)CCCC(=O)O (stereo not given) | nt | -3.4% | -5.3%[18.4 µM] | 6.5%
COc1ccc(N2CSC3=C(C#N)C(c4cccs4)CC(=O)N3C2)cc1 (stereo not given) | 12.2% | 0.5µM* | -15.3% | -4.7%
COc1ccc(N2CSC3=C(C#N)C(c4ccc(OC)c(OC)c4)CC(=O)N3C2)c(OC)c1 (stereo not given) | 0.2% | 1.41µM* | -5.0% | 7.94µM*
Cn1c(C(=O)NCCc2ccccc2)cc2cc(S(=O)(=O)N3CCCCC3)ccc21 | nt | nt | nt | 0.0%
O=C(c1ccccc1)c1cc(F)c(N2CCOCC2)cc1Cl | -3.4% | -1.5% | 39.8µM* | 3.4%
SMILES | LmPK inh | Giardia FBPA inh | RE007 growth inh | Tb PYK inh
Oc1c(C(c2ccccc2F)N2CCCCC2)sc2nc(-c3ccco3)nn12 (stereo not given) | nt | nt | nt | -8.3%
S=c1[nH]nc(-c2cccs2)n1C1CCCCC1 | 3.55µM* | ? | -1.7% | 7.08µM*
Cc1ccc(Cc2nc(-c3ccccn3)no2)cc1 | -6.8% | 4.4% | -1.8% | 3.1%
CC(=O)[C@@]1(O)CC[C@@H]2[C@@H]3CCC4=CC(=O)CC[C@]4(C)[C@]3(F)[C@@H](O)C[C@@]21C | nt | nt | nt | 0.0%
O=C(Nc1ccccc1F)c1ccc(Cn2nc(N3CCN(c4ccccc4)CC3)ccc2=O)o1 | nt | nt | nt | -0.2%
CNC(C)CC1CCCCC1 (stereo not given) | nt | nt | nt | 2.9%
